Reference: PubChem BioAssay (NCATS)
Records with an inconclusive call do not appear. A number with no mark means an inactive call. Calls of active or inactive are those of the source. The call rests on the fitted dose curve; in most records, active means well fitted cell-killing curve with a large enough effect; inconclusive means small, poorly fitted or top-dose-only effect; inactive means flat fitted curve, though single readings scatter.

Assay: Cell Viability - LYMP2-021 (AID 974);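 further: compound exposure lasts 24 hours at 37 °C; nearly all actives have a fitted effect of over 55% in size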
Conditions: LYMP2-021 lymphoblastoid cells viability; series mostly up to 92.2 µM; activity change, negative = cytotoxicity: at the top concentration
Description: NIH Chemical Genomics Center [NCGC]
NIH Molecular Libraries Screening Centers Network [MLSCN]
National Institutes of Environmental Health Sciences [NIEHS]
National Toxicology Program [NTP]
We have developed a 1536-well cell-based assay for quantitative high throughput screening (qHTS) against a number of cell lines to determine in vitro cytotoxicity of small molecules. This particular assay uses a human lymphoblastoid cell line (LYMP2-021) purchased from Coriell Institute for Medical Research.
NCGC Assay Protocol Summary:
The CellTiter-Glo luminescent cell viability assay (Promega) is a homogeneous method to measure the number of viable cells in culture. The end point readout of this assay is based on quantitation of intracellular ATP, an indicator of metabolic activity, using the luciferase reaction. Luciferase catalyzes the oxidation of beetle Luciferin to oxyluciferin and light in the presence of ATP. The luminescent signal is proportional to amount of ATP present.
Using the CellTiter-Glo luminescent cell viability assay, the amount of cellular ATP was measured in the lymphoblastoid cell line with complete culture medium following compound treatment for 24 hours. The assay was performed in opaque white Kalypsys 1536-well plates. In the screen, tetraoctylammonium bromide was used as positive control. Library compounds were measured for their ability to cause acute toxicity in the cell line, as reflected by a decrease in intracellular ATP levels, in a concentration-dependent manner. […] AC50 values were determined from concentration-response data modeled with the standard Hill equation.
qHTS protocol for CellTiter Glo lymphoblastoid cellular assay
[Step] [Parameter] [Value] [Description]
1. Reagent; 5 uL; 2500 lymphoblastoid cells/well
2. Time; 5 hr; 37 C incubation
4. Controls; 23 nL; Tetraoctylammonium bromide 6.4pM to 92 uM
5. Time; 24 hr; 37 C incubation
6. Reagent; 5 uL; CellTiter Glo reagent
7. Time; 30 min; Room Temperature
8. Detection; Luminescence; Viewlux plate reader
Keywords: cell viability, cytotoxicity, lymphoblastoid cell line, luminescence, NTPHTS, NTPHTS_NCGC, NIEHS, DSSTox, MLSMR, MLSCN, NIH Roadmap, qHTS, NCGC
On the % scale 0 is the no-effect control and ±100 the full control effect.

SMILES	activity change, negative = cytotoxicity [%]	outcome
O=P1(N(CCCl)CCCl)NCCCO1 (stereo not drawn)	1.13	
Clc1ccc(C(c2ccc(Cl)cc2)C(Cl)(Cl)Cl)cc1	-1.85	
COP(=S)(OC)Oc1ccc(SC)c(C)c1	-3.06	
CC(C)NC(C)C	-1.39	
C[C@]1(O)CC[C@H]2[C@@H]3CCC4=CC(=O)CC[C@]4(C)[C@@]3(F)[C@@H](O)C[C@@]21C	1.55	
COC(=O)C(c1ccccc1)C1CCCCN1 (stereo not drawn)	-11.5	
CCCC(C)(COC(N)=O)COC(N)=O	-6.81	
CC(C)c1cccc(C(C)C)c1O	0.471	
CCC(C)(C)c1ccc(O)cc1	2.13	
C[C@]12CCC(=O)C=C1CC[C@@H]1[C@@H]2CC[C@]2(C)C(=O)CC[C@@H]12		inactive
Nc1ccccc1	-1.33	
CCOC(=O)CC(SP(=S)(OC)OC)C(=O)OCC (stereo not drawn)	-8.13	
COc1cc(OC)c(OC)cc1C=O	-1.52	
C[C@]12CCC(=O)C=C1CC[C@@H]1[C@@H]2CC[C@@]2(C)[C@H]1CC[C@]2(C)O	-11.3	
Oc1ccc(Cl)cc1	-1.45	
Nc1ccccc1C(=O)O	-3.52	
NCCc1ccc(O)cc1	-2.56	
CN1C[C@H](C(=O)N[C@]2(C)O[C@@]3(O)[C@@H]4CCCN4C(=O)[C@H](Cc4ccccc4)N3C2=O)C=C2c3cccc4[nH]cc(c34)C[C@H]21	-29.7	
